GRIN3A LBD mod = modulates the human NR3A ligand-binding domain; NR3A LBD differential scanning fluorimetry, Tm shift; 0% = protein alone, 100% = glycine-bound protein; Tm shift relative to glycine control, % at 25 µM; 2.5% of 340,000 active;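 active = melting temperature shift of at least 10% of the positive control shift, at one fixed dose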
CRFR2-BP ag = CRF-BP/CRF-R2 complex agonism; HEK293 CRF-R2/CRF-BP, calcium dye fluorescence (FLIPR); percent of saturating CRF peptide response; activation, % at 13.2 µM; 0.46% of 350,000 active;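 active = activation of at least 50%, plus an integration ratio under a set limit after plate pattern correction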;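 also: plate controls were neutral control wells without compound for no effect and CRF at EC100 for full effect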
ANO1 activ = activators or potentiators of mouse TMEM16A chloride channel; Q8BHY3; HEK293 TMEM16A/YFP-H148Q/I152L, iodide quench fluorescence; hits give low values; B-score at 10 µM; 0.3% of 340,000 active; AID 623877;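 active = fluorescence-ratio B-score plate-corrected deviation score at least 3 library SD below zero, with starting fluorescence score within 5 deviations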;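 also: channel opened by trigger with iodide after compound preincubation; score built on the fluorescence ratio of max minus min over baseline; more negative score means more quench and so TMEM16A activation or potentiation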
Target sequence (Q8BHY3 whole entry, looked up): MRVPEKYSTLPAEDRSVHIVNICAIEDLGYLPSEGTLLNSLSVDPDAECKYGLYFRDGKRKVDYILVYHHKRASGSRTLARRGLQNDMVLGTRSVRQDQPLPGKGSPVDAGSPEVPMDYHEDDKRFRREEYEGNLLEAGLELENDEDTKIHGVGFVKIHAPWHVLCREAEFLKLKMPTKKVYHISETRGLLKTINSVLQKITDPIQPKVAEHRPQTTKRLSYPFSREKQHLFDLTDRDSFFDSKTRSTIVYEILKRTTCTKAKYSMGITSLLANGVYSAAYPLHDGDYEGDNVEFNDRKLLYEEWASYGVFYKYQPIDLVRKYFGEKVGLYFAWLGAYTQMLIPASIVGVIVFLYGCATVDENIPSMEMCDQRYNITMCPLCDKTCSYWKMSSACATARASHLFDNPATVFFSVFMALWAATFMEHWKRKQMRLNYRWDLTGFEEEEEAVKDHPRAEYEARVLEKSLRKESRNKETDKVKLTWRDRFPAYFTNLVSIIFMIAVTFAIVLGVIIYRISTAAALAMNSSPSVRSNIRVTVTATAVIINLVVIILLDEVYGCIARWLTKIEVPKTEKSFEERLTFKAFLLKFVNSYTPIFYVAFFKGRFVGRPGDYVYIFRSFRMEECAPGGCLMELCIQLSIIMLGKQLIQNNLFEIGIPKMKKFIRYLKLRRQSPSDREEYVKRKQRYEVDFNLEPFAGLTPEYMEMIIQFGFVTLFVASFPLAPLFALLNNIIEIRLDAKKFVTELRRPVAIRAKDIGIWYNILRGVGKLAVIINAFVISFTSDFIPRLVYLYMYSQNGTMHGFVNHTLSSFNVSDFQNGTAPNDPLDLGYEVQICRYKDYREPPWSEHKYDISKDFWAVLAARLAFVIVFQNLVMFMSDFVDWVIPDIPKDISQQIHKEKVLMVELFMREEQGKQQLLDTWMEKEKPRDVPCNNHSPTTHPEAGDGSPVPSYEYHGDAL
CRFR2-BP antag = blocks CRF-induced signaling of the CRF-BP/CRF-R2 complex. HEK293 CRF-R2/CRF-BP, CRF-induced calcium fluorescence. 0.59% of 350,000 active. inhibition, % at 11.8 µM;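 active = inhibition of the ligand-induced calcium signal above about 50% at the single tested concentration, limit read from the data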
TMEM16A inh = mouse TMEM16A channel inhibition, primary screen; HEK293 TMEM16A/YFP iodide influx fluorescence, ionomycin; normalized B-score (activity score, 25-100; higher = stronger inhibition) at 10 µM; 1.2% of 310,000 active;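 active = ratio plate-corrected score three or more library SD toward inhibition, starting fluorescence score within five deviations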;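 also: score derived from kinetic fluorescence span divided by baseline fluorescence per well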
MPTP block = blocks calcium-induced mitochondrial swelling. isolated mouse mitochondria, Ca2+ swelling absorbance, 30 min. inhibition, % at 10 µM. 1.4% of 360,000 active. AID 602449;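 active = inhibition of 50% or more, scaled per plate between neutral and stimulator controls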;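 also: 0% = DMSO wells given calcium and 100% = 1 mM EGTA wells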
Rh123 counter = Rhodamine 123 counter-screen of mitochondrial pore hits | isolated mitochondria, membrane potential, Rhodamine 123 fluorescence | shares compounds with MPTP block | 78% of 5,000 active | inhibition, % at 10 µM; in the data active = inhibition above about 22%;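 also: 0% = DMSO vehicle and 100% = positive control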
MPTP swell DR = dose response confirmation of mitochondrial permeability transition pore inhibitors; isolated mitochondria swelling, absorbance; shares compounds with MPTP block; 58% of 780 active; IC50, µM; in the data active = IC50 below about 20 µM
MPTP cs DR = counter-screen for mitochondrial permeability transition pore inhibitors, dose response; shares compounds with MPTP block; isolated mitochondria counterscreen, fluorescence read-out; IC50, µM; 49% of 780 active; AID 651564; in the data active = IC50 below about 80 µM
The depositor's hits bear a star; i = inactive; / = not tested or not shown. Shown are actives, neighbours in structure and some others; about 5.1% of the full set was active somewhere.

SMILES	GRIN3A LBD mod	CRFR2-BP ag	ANO1 activ	CRFR2-BP antag	TMEM16A inh	MPTP block	Rh123 counter	others
COc1ccc(Cl)cc1N1CCN(CCNC(=O)Nc2ccccc2C)CC1	-8	-6	i	1	i	94*	-7	MPTP swell DR=i;MPTP cs DR=32*
C[C@H](CO)N1C[C@H](C)[C@@H](CN(C)S(=O)(=O)c2ccccc2)OCc2cnnn2CCCC1=O	/	-1	/	-12	/	1	/
O=C(CCN1C(=O)/C(=C\c2ccccc2)SC1=S)NNC(=O)c1ccncc1	-1	-2	i	1	i	53*	4	MPTP swell DR=>100;MPTP cs DR=>80
Cc1cccc(C)c1NC(=O)CN1C(=O)S/C(=C\c2cccn2-c2cccc(C(=O)O)c2)C1=O	0	-4	i	37	i	1	/
O=C(CCN1C(=O)/C(=C\c2cccc(Br)c2)SC1=S)NCCCN1CCOCC1	0	1	i	-3	i	65*	18	MPTP swell DR=17*;MPTP cs DR=17*
O=C(/C(N=Nc1cccc(C(F)(F)F)c1)=C(/O)c1cccs1)C(F)(F)F	17*	15	i	13	100*	86*	82*
COc1ccc(NC(=O)CN(C)C(=O)CSc2ccc(Br)cc2)cc1	-5	1	i	-6	/	-2	/
CC(=O)Nc1cccc(NC(=O)c2cccc(Cl)c2)c1	/	/	/	/	/	0	/
CC(=O)c1sc(N/N=C\c2cccc(Br)c2)nc1C	3	19	i	-75	i	9	/
CN(Cc1cn(Cc2ccccc2)nn1)C1CN(Cc2cn(Cc3ccccc3)nn2)S(=O)(=O)C1 (stereo unspecified)	/	/	/	/	/	0	/
CC/C(C)=N\Nc1nc(-c2cc3cc(OC)ccc3oc2=O)cs1	1	-2	i	-1	i	4	/
O=[N+]([O-])c1cccc(/C=N\N=C2c3ccccc3-c3ccccc32)c1O	14*	-3	i	58*	i	104*	7
CCOc1ccc(CN2CCN(Cc3cc4ccccc4[nH]3)CC2CCO)cc1 (stereo unspecified)	-2	15	i	-18	/	-1	/
CC(=O)Nc1ccc(NC(=O)c2cc(=O)c3ccc(C)cc3o2)cc1	-2	29	i	-49	i	1	/
O=C(Nc1ccncc1)c1ccccc1-c1ccccc1	-1	-1	i	0	i	-3	/
[O-]/C(=C(\C(=S)Nc1ccc(SC(F)F)cc1)[n+]1cccc(CO)c1)c1ccc(Cl)s1	2	5	i	-8	i	101*	85*
CN1CCN(C(c2ccc(Cl)cc2)c2cc(Cl)c3cccnc3c2O)CC1 (stereo unspecified)	34*	2	i	-31	i	75*	-23
COc1ccc(NS(=O)(=O)c2ccc(N/N=C(\C)c3ccncc3)c([N+](=O)[O-])c2)cc1	21*	1	i	-1	i	68*	20*
CN(C)c1nn(C(=O)Nc2cccc(C(F)(F)F)c2)cc1-c1ccccc1	-3	1	i	-9	i	90*	101*
Cc1cc(C(=O)OC(C(=O)Nc2cccc(C(F)(F)F)c2)c2ccccc2)c(C)o1 (stereo unspecified)	13*	1	i	-34	i	68*	73*
COc1ccc(-c2ccc(CN3C(CC(C)C)C(=O)N(Cc4cn(CCC5OCCCO5)nn4)CCS3(=O)=O)cc2)cc1OC (stereo unspecified)	/	4	/	-16	/	0	/
S=C(NCCc1ccccc1)Nc1ccc(Cl)cc1	27*	15	i	18	i	100*	90*
Cc1ccc(N2CCN(S(=O)(=O)c3c(C)nc4sccn4c3=O)CC2C)cc1 (stereo unspecified)	/	/	/	/	/	0	/
COc1ccc(S(=O)(=O)N2CCOCC2)cc1NC(=O)c1c(-c2ccccc2)noc1C	0	1	i	-3	/	-1	/
COC(=O)c1scc(S(=O)(=O)C(C)C)c1N/N=C(\C#N)C(=O)c1ccc(Cl)cc1	5	19	i	12	i	73*	78*
SMILES	GRIN3A LBD mod	CRFR2-BP ag	ANO1 activ	CRFR2-BP antag	TMEM16A inh	MPTP block	Rh123 counter	others
Cc1ccc(CSc2ncn(-c3ccccc3)n2)cc1	0	-1	i	23	i	2	/
CCCCN1C[C@H](CSC)[C@@H](CC(=O)Nc2ccc(Br)cc2)C1=O	/	1	/	0	/	1	/
COc1ccc(C)cc1NC(=O)CSc1nc2ccccc2nc1N1CC(C)OC(C)C1 (stereo unspecified)	3	18	i	-1	i	0	/
O=c1[nH]c(-c2ccccc2F)nc2c1sc(=S)n2Cc1ccccc1	6	9	i	-28	i	66*	69*
Cn1c(=O)c2c(ncn2CC(=O)Nc2cccc(S(=O)(=O)Nc3ccccc3F)c2)n(C)c1=O	2	-1	i	8	i	-3	/
O=C(COc1cccc(Br)c1)N/N=C/c1ccc2c(c1)OCCO2	/	0	/	15	/	0	/
O=C(NCc1ccc2c(c1)OCO2)c1c(-c2ccccc2)sc2ccccc12	0	-1	i	3	/	82*	79*
CSCCC(NC(=O)c1ccccc1Cl)C(=O)Nc1cccc(S(=O)(=O)N2CCCC2)c1 (stereo unspecified)	2	-1	i	-1	i	-2	/
O=C(COC(=O)c1ccc(Br)o1)NCc1ccc(Cl)cc1	2	1	i	2	/	-1	/
C=CC[n+]1c(-c2ccc(OC)c(OC)c2)csc1NNC(=O)Nc1ccccc1	-1	1	i	7	100*	64*	31*
Cc1nn(C(C)(C)C)c(C)c1/C=N/OC(=O)Nc1ccc(Cl)cc1	11*	-1	i	-7	i	79*	89*
S=C(NNc1ccnc2cc(Cl)ccc12)Nc1ccccc1Cl	20*	-1	i	-60	25*	98*	77*
CCOc1ccc(C(=O)Nc2cccc([N+](=O)[O-])c2)cc1Br	27*	-2	i	-17	i	80*	69*
Cc1cccc(NC(=O)C2CCCN(S(=O)(=O)c3ccc4[nH]c(=O)ccc4c3)C2)c1 (stereo unspecified)	-3	-1	i	-13	i	-3	/
Cn1c2ccccc2c(=O)c2c(=O)n(C3CCCCCC3)c(C3CCCCC3)nc21	-8	127*	i	-30	/	88*	5
Cc1ccc(N/N=C(\C#N)C(N)=S)c(C)c1	-2	60*	i	-5	i	90*	83*
CCCN(CC(=O)Nc1ccc(F)c(F)c1F)C(=O)Cc1ccc(OC)c(S(=O)(=O)N2CCOCC2)c1	-2	2	i	5	/	-1	/
O=NN(CCc1ccncc1)c1ccc(OCc2ccccc2)cc1	2	0	i	18	i	93*	89*
